{"source": "paper PMC4336329", "about": "(PLoS ONE, 2015)", "note": "Out of some 310,000 compounds screened, about 2,200 (0.71%) showed an effect of 50% or more. Effects have a minus sign here. The sample holds strong results, similar compounds and a random draw of the others, so the mix is not that of the screen."}
{"biological_target": "human ether-à-go-go-related gene (hERG) potassium channel (human, UniProt Q12809)", "sequence (Q12809 whole entry, looked up)": "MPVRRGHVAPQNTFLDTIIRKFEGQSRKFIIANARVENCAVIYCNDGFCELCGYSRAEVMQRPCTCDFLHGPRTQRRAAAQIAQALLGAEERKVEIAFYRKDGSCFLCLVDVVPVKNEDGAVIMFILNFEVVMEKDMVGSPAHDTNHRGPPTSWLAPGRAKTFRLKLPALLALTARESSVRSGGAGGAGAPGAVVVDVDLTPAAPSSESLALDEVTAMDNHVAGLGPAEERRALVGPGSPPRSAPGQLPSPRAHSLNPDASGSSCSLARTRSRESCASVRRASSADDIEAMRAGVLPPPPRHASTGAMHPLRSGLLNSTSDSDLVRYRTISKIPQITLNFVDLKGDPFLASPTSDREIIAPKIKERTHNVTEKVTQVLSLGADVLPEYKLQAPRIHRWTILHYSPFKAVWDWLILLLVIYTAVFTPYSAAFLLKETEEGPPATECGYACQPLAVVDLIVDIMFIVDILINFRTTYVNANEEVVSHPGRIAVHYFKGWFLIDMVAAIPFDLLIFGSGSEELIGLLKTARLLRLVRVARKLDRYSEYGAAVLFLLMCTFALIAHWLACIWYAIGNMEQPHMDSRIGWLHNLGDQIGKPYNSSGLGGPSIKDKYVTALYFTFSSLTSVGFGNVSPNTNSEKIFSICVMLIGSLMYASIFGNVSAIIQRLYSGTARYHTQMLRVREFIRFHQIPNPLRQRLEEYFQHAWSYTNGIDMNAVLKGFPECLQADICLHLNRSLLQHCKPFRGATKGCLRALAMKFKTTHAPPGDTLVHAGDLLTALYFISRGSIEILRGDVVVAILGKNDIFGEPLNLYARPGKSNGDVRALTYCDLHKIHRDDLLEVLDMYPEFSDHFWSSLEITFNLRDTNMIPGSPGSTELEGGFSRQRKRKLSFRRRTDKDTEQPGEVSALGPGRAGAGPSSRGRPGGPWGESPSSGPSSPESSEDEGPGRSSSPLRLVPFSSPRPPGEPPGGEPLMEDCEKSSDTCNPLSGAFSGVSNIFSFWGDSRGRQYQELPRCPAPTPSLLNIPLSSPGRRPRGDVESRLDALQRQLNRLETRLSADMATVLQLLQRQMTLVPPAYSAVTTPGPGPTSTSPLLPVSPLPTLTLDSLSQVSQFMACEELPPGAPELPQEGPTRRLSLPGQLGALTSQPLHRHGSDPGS", "experiment": "primary screen, population patch clamp on CHO cells stably expressing hERG; higher = less effect of the substance", "units": {"hERG current change (%, negative = inhibition) at 1uM": "%"}}
{"compound": "CC(C)CCCN1C(N(C)C)=NC[C@@H]1Cc1ccccc1", "hERG current change (%, negative = inhibition) at 1uM": -2.29}
{"compound": "O=C(Oc1ccc2ccc(=O)oc2c1)c1ccco1", "hERG current change (%, negative = inhibition) at 1uM": -53.7}
{"compound": "CCOC(=O)c1oc2ccccc2c1CN1CCCCC1.Cl", "hERG current change (%, negative = inhibition) at 1uM": -9.66}
{"compound": "CCNC(=O)Nc1nc2ccccc2s1", "hERG current change (%, negative = inhibition) at 1uM": 8.72}
{"compound": "O=C(N/C(=C/c1ccc([N+](=O)[O-])cc1)C(=O)N1CCOCC1)c1ccco1", "hERG current change (%, negative = inhibition) at 1uM": -34.6}
{"compound": "CC1(C)Cc2cccc(OCC(=O)N3CCN(c4ccc([N+](=O)[O-])cc4)CC3)c2O1", "hERG current change (%, negative = inhibition) at 1uM": -51.8}
{"compound": "O=C(Nc1ccccc1C(=O)N1CCCCC1)c1ccc(Cl)cc1Cl", "hERG current change (%, negative = inhibition) at 1uM": -79.6}
{"compound": "Cc1cc(C(=O)NC2CC(C)(C)Cc3c2cnn3-c2ccc(F)cc2)nn1C", "note": "(stereo not shown)", "hERG current change (%, negative = inhibition) at 1uM": 5.91}
{"compound": "O=C(COC(=O)C1CCCCC1)Nc1ccccc1OC(F)F", "hERG current change (%, negative = inhibition) at 1uM": 12.3}
{"compound": "CC(=O)N1CCN(C(=O)c2ccc(-c3cccc(C(F)(F)F)c3)o2)CC1", "hERG current change (%, negative = inhibition) at 1uM": -19.2}
{"compound": "Cc1cc(C)nc(N2CCC(C(=O)NC3CCCCCC3)CC2)n1", "hERG current change (%, negative = inhibition) at 1uM": 0.0346}
{"compound": "OCCC1CN(C/C(Cl)=C/c2ccccc2)CCN1C1CCCC1", "note": "(stereo not shown)", "hERG current change (%, negative = inhibition) at 1uM": -43.4}
{"compound": "COc1cc(CCC(=O)OCC(=O)Nc2ccc(F)c(F)c2)cc(OC)c1OC", "hERG current change (%, negative = inhibition) at 1uM": 3.59}
{"compound": "O=C(CN1C(=O)c2cccnc2Oc2ccc(Cl)cc21)Nc1ccc(F)cc1", "hERG current change (%, negative = inhibition) at 1uM": 14.1}
{"compound": "CCC(CC)C(=O)NCCc1ccc(F)cc1", "hERG current change (%, negative = inhibition) at 1uM": 10.2}
{"compound": "COc1ccc(C2CC(c3ccccc3)=NN2C(=O)c2ccc(Cl)c([N+](=O)[O-])c2)cc1", "note": "(stereo not shown)", "hERG current change (%, negative = inhibition) at 1uM": 9.38}
{"compound": "NC(=O)C1CCCN(CC(O)COCc2ccc(Cl)cc2)C1.O=C(O)C(=O)O", "note": "(stereo not shown)", "hERG current change (%, negative = inhibition) at 1uM": 11.5}
{"compound": "Cc1ccc2nc3c(cc(C(=O)NCC4CCCO4)c(=N)n3CCCOC(C)C)c(=O)n2c1", "note": "(stereo not shown)", "hERG current change (%, negative = inhibition) at 1uM": -72.5}
{"compound": "OC[C@H]1O[C@@H](Oc2ccc3cc(Br)ccc3c2)[C@H](O)[C@@H](O)[C@H]1O", "hERG current change (%, negative = inhibition) at 1uM": 4.75}
{"compound": "COc1ccc(N2CCN(CC(O)COc3cc(C)cc(C)c3)CC2)cc1.Cl", "note": "(stereo not shown)", "hERG current change (%, negative = inhibition) at 1uM": -17.5}
{"compound": "CCOC(=O)N1CCN(C(=O)Cn2cc3c(n2)CCCC3)CC1", "hERG current change (%, negative = inhibition) at 1uM": -51.2}
{"compound": "O=C(COc1nncc2ccccc12)NCCC1=CCCCC1", "hERG current change (%, negative = inhibition) at 1uM": 9.4}
{"compound": "CN(CC(=O)Nc1ccccc1Cl)C(=O)COC(=O)/C=C/c1ccc(C(F)(F)F)cc1", "hERG current change (%, negative = inhibition) at 1uM": 16.2}
{"compound": "COc1cc(NC(=O)CN2CCCCCC2)cc(OC)c1", "hERG current change (%, negative = inhibition) at 1uM": 13.5}
{"compound": "COC(=O)COC(=O)c1ccc(O)cc1", "hERG current change (%, negative = inhibition) at 1uM": -12.9}
{"compound": "NC1=Nc2cccc3cccc1c23", "hERG current change (%, negative = inhibition) at 1uM": 12.8}
{"compound": "CCOC(=O)C1(CCc2ccccc2)CCN(Cc2cccc3cnccc23)CC1", "hERG current change (%, negative = inhibition) at 1uM": -4.67}
{"compound": "COc1c2c(cc3oc(=O)c4c5ccc(O)cc5oc4c13)OC(C)(C)CC2", "hERG current change (%, negative = inhibition) at 1uM": 17.1}
{"compound": "COc1ccc(N(CC(=O)NC2CCCCC2)S(=O)(=O)c2c(C)[nH]c(=O)[nH]c2=O)cc1", "hERG current change (%, negative = inhibition) at 1uM": 15.2}
{"compound": "CCn1cc(C(=O)NCCCN2CCCC(C)C2)c(=O)c2cc(S(=O)(=O)N3CCOCC3)ccc21", "note": "(stereo not shown)", "hERG current change (%, negative = inhibition) at 1uM": 16.1}
{"compound": "CC(=O)N1CCN(c2ccccc2NC(=O)Cc2ccc(Cl)cc2)CC1", "hERG current change (%, negative = inhibition) at 1uM": -17.2}
{"compound": "C=CCNC(=O)c1cc2c(=O)n3cc(C)ccc3nc2nc1NCC1CCCO1", "note": "(stereo not shown)", "hERG current change (%, negative = inhibition) at 1uM": -82}
{"compound": "COCCOc1nc2ccccc2nc1C", "hERG current change (%, negative = inhibition) at 1uM": 6.8}
{"compound": "O=C(CCOc1ccccc1)Nc1ccnn1C1CCN(CCc2ccccc2)CC1", "hERG current change (%, negative = inhibition) at 1uM": -51.4}
{"compound": "Cc1cccn2c(=O)c3cc(C(=O)NC(C)c4ccccc4)c(=N)n(CCCn4ccnc4)c3nc12", "note": "(stereo not shown)", "hERG current change (%, negative = inhibition) at 1uM": -10.8}
{"compound": "O=C(c1cc2ccccc2[nH]1)N(Cc1cccnc1)CC1CCCN(C2CCCCC2)C1", "note": "(stereo not shown)", "hERG current change (%, negative = inhibition) at 1uM": -49.6}
{"compound": "O=[N+]([O-])c1ccc(OCC(O)CN2CCN(c3ccccc3F)CC2)cc1", "note": "(stereo not shown)", "hERG current change (%, negative = inhibition) at 1uM": -77.6}
{"compound": "CCN(C(=O)CSc1ncnc2c1cnn2-c1ccccc1)C1CCS(=O)(=O)C1", "note": "(stereo not shown)", "hERG current change (%, negative = inhibition) at 1uM": 9.57}
{"compound": "O=C(COC(=O)c1ncc(Cl)c(Cl)c1Cl)NC1CCS(=O)(=O)C1", "note": "(stereo not shown)", "hERG current change (%, negative = inhibition) at 1uM": -1.03}
{"compound": "Cc1ccc(CN2CCN(Cc3ccc(OCCO)cc3)CC2CCO)o1", "note": "(stereo not shown)", "hERG current change (%, negative = inhibition) at 1uM": 1.83}
{"compound": "Cc1cccc(NC(=O)CN2CCN(C(=O)C(C)Oc3ccc(C#N)cc3)CC2)c1C", "note": "(stereo not shown)", "hERG current change (%, negative = inhibition) at 1uM": -54.7}
{"compound": "COc1ccc(CN2CCC(CO)(CCOc3ccccc3)CC2)c(OC)c1C", "hERG current change (%, negative = inhibition) at 1uM": -81.6}
{"compound": "CN1CCCc2cc3c(C(F)(F)F)cc(=O)oc3nc21", "hERG current change (%, negative = inhibition) at 1uM": 14.3}
{"compound": "COc1ccc(Cn2c(=N)c(C(=O)NCC3CCCO3)cc3c(=O)n4ccccc4nc32)cc1", "note": "(stereo not shown)", "hERG current change (%, negative = inhibition) at 1uM": -85}
{"compound": "Cc1cc(C)c(CN2CCC(CO)(CCOc3ccccc3)CC2)cc1C", "hERG current change (%, negative = inhibition) at 1uM": -0.659}
{"compound": "O=C(CN1CCCC1)Nc1ccc(OCc2ccccc2)cc1", "hERG current change (%, negative = inhibition) at 1uM": 8}
{"compound": "CCCN(CCC)CC(O)COc1ccccc1C(=O)Nc1ccccc1.Cl", "note": "(stereo not shown)", "hERG current change (%, negative = inhibition) at 1uM": -35.8}
{"compound": "Clc1cccc(OCc2nnc(-c3ccccc3Br)o2)c1", "hERG current change (%, negative = inhibition) at 1uM": 9.74}
{"compound": "COc1cccc(NC(=O)CN2C(=O)COc3ccc(Cl)cc32)c1", "hERG current change (%, negative = inhibition) at 1uM": 8.19}
{"compound": "CNC(=S)NNC(=O)c1sc2cc(C(F)(F)F)cnc2c1-c1ccccn1", "hERG current change (%, negative = inhibition) at 1uM": 4.79}
{"compound": "CCOc1ccc(C(C)=O)cc1CN1C(=O)NC2(CCCCCC2)C1=O", "hERG current change (%, negative = inhibition) at 1uM": 13.5}
{"compound": "COc1ccc(C(=O)c2c3ccc(C(F)(F)F)cc3[n+]([O-])n2CCC[NH3+])cc1.[Cl-]", "hERG current change (%, negative = inhibition) at 1uM": -63}
{"compound": "CCN(CC)S(=O)(=O)c1ccc(C)c(NC(=O)CNCc2ccccc2OC)c1.O=C(O)C(=O)O", "hERG current change (%, negative = inhibition) at 1uM": 20.9}
{"compound": "CCOc1ccc(/C=N/N2C(C)CCCC2C)cc1", "note": "(stereo not shown)", "hERG current change (%, negative = inhibition) at 1uM": 12}
{"compound": "COc1cc2oc3ccccc3c2cc1N(CC(=O)N(C)C)S(=O)(=O)c1ccccc1", "hERG current change (%, negative = inhibition) at 1uM": 0.641}
{"compound": "NC(=O)c1ccc(-c2nnn(CC(=O)N(C3CCCCC3)C3CCS(=O)(=O)C3)n2)cc1", "note": "(stereo not shown)", "hERG current change (%, negative = inhibition) at 1uM": 9.79}
{"compound": "Cc1ccc(-c2nc3cccnc3o2)cc1NC(=O)COc1ccc(C(C)(C)C)cc1", "hERG current change (%, negative = inhibition) at 1uM": 7.31}
{"compound": "O=C(CC1NCCc2ccccc21)Nc1ccccc1", "note": "(stereo not shown)", "hERG current change (%, negative = inhibition) at 1uM": 4.29}
{"compound": "CC1CCCCC1NC(=O)CCNS(=O)(=O)c1ccc(Cl)cc1", "note": "(stereo not shown)", "hERG current change (%, negative = inhibition) at 1uM": 7.29}
{"compound": "CC(CCc1ccc(O)cc1)NCCc1ccc(O)c(O)c1.Cl", "note": "(stereo not shown)", "hERG current change (%, negative = inhibition) at 1uM": 2.55}
{"compound": "CN1C[C@H](CNC(=O)OCc2ccccc2)C[C@@H]2c3cccc4c3c(cn4C)C[C@H]21", "hERG current change (%, negative = inhibition) at 1uM": -1.63}
{"compound": "O=C(CSc1nnc(COc2ccc(Cl)cc2)o1)NC1CCCCC1", "hERG current change (%, negative = inhibition) at 1uM": -2.69}
{"compound": "CC(C)(C)C(=O)Cn1c(NCCCl)nc2ccccc21.Cl", "hERG current change (%, negative = inhibition) at 1uM": 13.8}
{"compound": "CC(/C=N/n1c(-c2ccco2)n[nH]c1=S)=C\\c1ccco1", "hERG current change (%, negative = inhibition) at 1uM": 13.9}
